{"source": "PubChem BioAssay AID588651", "about": "(The Scripps Research Institute Molecular Screening Center, 2011)", "note": "Calls of active or inactive are those of the source. No stated cut-off is given here; in the data, active means inhibition above about 65%; inactive means the rest.", "data": [{"tested_on": "Antitargets", "test": "Fam108b inhibitors and proteome off-target selectivity – biochemical, gel-based ABPP, recombinant soluble Fam108b, HTS hits, complex proteome, late-stage follow-up (AID 588651);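 further: Fam108b spiked into mouse brain membrane proteome; tested at 20 µM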", "conditions": "FP-rhodamine labeling in proteome", "values": [{"smiles": "Cn1c(O)c(C=NNC(=O)c2cc3ccccc3cc2O)c2ccccc21", "outcome": "inactive"}, {"smiles": "Oc1nc(Nc2cccc(Cl)c2)sc1/C=C1\\C=Nc2ccccc21", "outcome": "active"}, {"smiles": "CC1=CC(=O)c2c(O)ccc(O)c2C1=O", "outcome": "inactive"}, {"smiles": "Cc1nc2scc(-c3ccc(Cl)cc3)c2c(=O)o1", "outcome": "inactive"}, {"smiles": "Brc1ccc(-c2csc(Nc3nc(-c4ccc(Br)cc4)cs3)n2)cc1", "outcome": "inactive"}, {"smiles": "O=c1oc(-c2ccccc2F)nc2scc(-c3ccccc3)c12", "outcome": "inactive"}, {"smiles": "O=c1cc(-c2ccc(O)c(-c3c(O)cc(O)c4c(=O)cc(-c5ccc(O)cc5)oc34)c2)oc2cc(O)cc(O)c12", "outcome": "active"}, {"smiles": "CCN(CC)c1ccc(C2Nc3cccc4cccc(c34)N2)c(O)c1", "outcome": "inactive"}, {"smiles": "O=C(Nc1ccc(N2CCCC2)c(S(=O)(=O)Nc2cccc(C(F)(F)F)c2)c1)c1cccs1", "outcome": "inactive"}, {"smiles": "Cc1cc(C)nc(SCc2ccc(C(=O)NN=Cc3cccc(O)c3O)cc2)n1", "outcome": "active"}, {"smiles": "CCc1ccc(S(=O)(=O)N=C2C=C(Sc3ncn[nH]3)C(=O)c3ccccc32)cc1", "outcome": "inactive"}, {"smiles": "Cc1ccc(S(=O)(=O)N=C2C=C(Sc3ncn[nH]3)C(=O)c3ccccc32)cc1", "outcome": "inactive"}, {"smiles": "O=C(NC1CCCCC1)c1sc(=S)n2c1[nH]c(=O)c1ccccc12", "outcome": "inactive"}, {"smiles": "O=c1oc(-c2ccccc2Cl)nc2ccsc12", "outcome": "inactive"}, {"smiles": "Fc1ccc2nc(Nc3nc4cc5c(cc4s3)OCO5)sc2c1", "outcome": "inactive"}, {"smiles": "O=C1C(Cl)=C(N2CCC(C(=O)O)CC2)C(=O)c2ccccc21", "outcome": "inactive"}, {"smiles": "Cc1ccc(C)c(-n2c3nc(=O)[nH]c(=O)c-3cc3cc([N+](=O)[O-])ccc32)c1", "outcome": "inactive"}, {"smiles": "O=C(Nc1ccc2[nH]c(=S)sc2c1)Nc1ccccc1F", "outcome": "inactive"}, {"smiles": "Nc1c(S(=O)(=O)c2cccc(Cl)c2)c2nc3ccccc3nc2n1N=Cc1ccc(O)c(O)c1", "outcome": "inactive"}, {"smiles": "Brc1csc(C=NNc2nc3ccccc3s2)c1", "outcome": "inactive"}, {"smiles": "O=C(O)CCCNc1cc(N2CCN(C(=O)c3ccco3)CC2)c2noc3c2c1C(=O)c1ccccc1-3", "outcome": "inactive"}, {"smiles": "COc1cc2cc(C(=O)NN=Cc3ccccc3Cl)[nH]c2cc1OC", "outcome": "inactive"}, {"smiles": "COc1ccc(-c2csc3nc(-c4ccccc4F)oc(=O)c23)cc1", "outcome": "inactive"}, {"smiles": "O=C1NC(=S)/C(=C\\c2ccc(-c3ccccc3Cl)o2)S1", "outcome": "inactive"}, {"smiles": "O=C1C(SCCO)=C(SCCO)C(=O)c2ccccc21", "outcome": "inactive"}, {"smiles": "CCc1ccc(S(=O)(=O)/N=C2\\C=C(Nc3cccc(C(=O)O)c3)C(=O)c3ccccc32)cc1", "outcome": "inactive"}, {"smiles": "Cc1ccc(-c2csc3nc(C(C)C)oc(=O)c23)c(C)c1", "outcome": "inactive"}, {"smiles": "Oc1c(Cl)cc(Cl)c(Cl)c1Cc1c(O)c(Cl)cc(Cl)c1Cl", "outcome": "inactive"}, {"smiles": "CCn1nc([N+](=O)[O-])c(C(C#N)c2nc3cc(C(F)(F)F)ccc3s2)c(Cl)c1=O", "note": "(centres undefined)", "outcome": "inactive"}, {"smiles": "Oc1ccccc1C1Nc2cccc3cccc(c23)N1", "outcome": "inactive"}, {"smiles": "Nc1ccc2nc(-c3cccc(-c4nc5ccc(N)cc5[nH]4)c3)[nH]c2c1", "outcome": "inactive"}, {"smiles": "COc1cccc(C=NNC(=O)c2[nH]c(C)c(C(=O)NN=Cc3cccc(OC)c3O)c2C)c1O", "outcome": "active"}, {"smiles": "O=c1ccc2cc3c([nH]c4ccc(Br)cc43)oc-2c1O", "outcome": "inactive"}, {"smiles": "COc1ccc(/C=C/C(=O)OCC(=O)Nc2cccc(Oc3ccccc3)c2)c(OC)c1", "outcome": "inactive"}]}]}
